Common to all, as to assay type: functional
Experiment [1] deals with Plasmodium falciparum. Nature of the experiment: GSK_TCMDC: Inhibition of Plasmodium falciparum 3D7 in whole red blood cells, using parasite LDH activity as an index of growth. Test compounds present at 2uM.
For experiment [2], the system named is Plasmodium falciparum. The experiment in a line: GSK_TCMDC: Inhibition of Plasmodium falciparum Dd2 in whole red blood cells, using parasite LDH activity as an index of growth. Test compounds present at 2uM.
In a further experiment the test system is HepG2. Nature of the experiment: GSK_TCMDC: Percent inhibition of human HepG2 cell line. Test compounds present at 10uM.

By Inhibition is commonly meant how much of the control response was suppressed. With `Clc1cccc(Nc2ccc3c(N4CCCCC4)ncnc3n2)c1`, the Inhibition in the experiment with Plasmodium falciparum [1] is 97%; in the experiment with Plasmodium falciparum [2], 93%; in the experiment on HepG2, 54%.

Turning to `Cl.N#Cc1ccc2c(c1)CCN(CCC1CCC(NC(=O)c3cccc(-c4ccc(F)cc4)c3)CC1)CC2` (stereo not given), the Inhibition with Plasmodium falciparum [1] was found to be 92%; in the experiment with Plasmodium falciparum [2] it was 10%; in the experiment with HepG2 it was 32%.

`Oc1ccc(CCNc2nc(N/N=C/C=C/c3ccc(Cl)cc3)nc(N3CCNCC3)n2)cc1`: the Inhibition with Plasmodium falciparum [1] came to 98%; with Plasmodium falciparum [2], 52%; in the experiment on HepG2, 17%.

With `Cc1cc(N2CCCCC2)nc2ccc(NC(=O)c3cccc([N+](=O)[O-])c3)cc12`, the Inhibition is on record as 95% in the experiment on Plasmodium falciparum [1], 99% in the experiment with Plasmodium falciparum [2] and 9% in the experiment on HepG2.

Consider `O=C(Nc1ccc2c(c1)CCC2)c1nc(N2CCN(c3ccncc3)CC2)ccc1Cl.O=C(O)C(F)(F)F`, for which the Inhibition in the experiment with Plasmodium falciparum [1] worked out at 100%; in the experiment with Plasmodium falciparum [2] it was 97%; in the experiment with HepG2 it was 55%.

`CC[C@H](C)CNC(=O)c1cncc(-c2cccc(CN3CCC(N4CCCC4)CC3)c2)c1.O=C(O)C(F)(F)F`: the Inhibition in the experiment with Plasmodium falciparum [1] is 97%; in the experiment on Plasmodium falciparum [2], 5%; in the experiment with HepG2, 0%.

As for `CCCCCCCN1CC[C@@H](CCCc2ccnc3ccc(OCCCCN/C(N)=N/O)cc23)[C@@H](CC)C1.O=C(O)C(=O)O`, the Inhibition came to 90% in the experiment on Plasmodium falciparum [1], 39% with Plasmodium falciparum [2] and 27% with HepG2.

For the compound `CCN1CCN(c2cc(C)c3cc(NC(=O)c4cccc(C(F)(F)F)c4)ccc3n2)CC1`, the Inhibition with Plasmodium falciparum [1] amounted to 100%; in the experiment on Plasmodium falciparum [2], 85%; with HepG2, 24%.

Consider `O=C(/C=C/c1ccc(Cl)c(Cl)c1)NCCCCCN1CCCN(C(=O)Nc2ccc(Cl)cc2)CC1`, for which the results for the Inhibition in the experiment on Plasmodium falciparum [1], in the experiment with Plasmodium falciparum [2] and with HepG2 were 100%, 0% and 21%, respectively.

With `O=C(Cc1cccc(Cl)c1)N1CCc2cc3nccc(N4CCN5CCC[C@H]5C4)c3cc21`, the Inhibition in the experiment on Plasmodium falciparum [1] is 96%; in the experiment with Plasmodium falciparum [2] it was 4%; in the experiment on HepG2, 14%.

Consider `CCc1nc(N)nc(N)c1-c1ccc(C(C)(C)C)cc1`, for which the results for the Inhibition with Plasmodium falciparum [1], in the experiment on Plasmodium falciparum [2] and in the experiment on HepG2 were 94%, 0% and 27%, respectively.

As for `COCCOC(=O)C(=O)c1c(-c2ccccc2)c(-c2ccc(OC)c(OC)c2)c2c3cc(OC)c(OC)cc3ccn12`, the figures for the Inhibition in the experiment with Plasmodium falciparum [1], with Plasmodium falciparum [2] and with HepG2 were 100%, 100% and 4%, respectively.

Take `N#Cc1cnc2cc(-c3cnc(CNCCN4CCOCC4)s3)ccc2c1Nc1ccc(Oc2ccccc2)cc1`: the values for the Inhibition in the experiment with Plasmodium falciparum [1], in the experiment with Plasmodium falciparum [2] and in the experiment on HepG2 were 97%, 83% and 30%, respectively.

Take `O=C(O)C(F)(F)F.c1ccc2c(c1)CN(CC1CCOCC1)CC1(CCN(Cc3c[nH]c4cnccc34)CC1)O2`: the Inhibition in the experiment on Plasmodium falciparum [1] was 99%; with Plasmodium falciparum [2], 7%; in the experiment on HepG2, 21%.

With `Fc1cccc(COc2ccc(Nc3ncnc4sc(C#CCNC5CCC5)cc34)cc2Cl)c1`, the Inhibition in the experiment with Plasmodium falciparum [1] came to 100%; in the experiment on Plasmodium falciparum [2], 73%; in the experiment on HepG2, 15%.

Take `O=[N+]([O-])c1ccc(/C=N/O)nc1`: the Inhibition worked out at 80% with Plasmodium falciparum [1], 98% in the experiment on Plasmodium falciparum [2] and 80% in the experiment on HepG2.

`O=C(NC1CCCCC1)N(Cc1cccc(-c2ccc(CNCCc3ccccc3)cc2)c1)C1CCN(Cc2ccccc2)CC1.O=C(O)C(F)(F)F`: the Inhibition in the experiment on Plasmodium falciparum [1] is given as 93%; with Plasmodium falciparum [2], 93%; in the experiment on HepG2, 61%.

Consider `COc1ccccc1N1CCN(CCCCNC(=O)c2ccc(NC(=O)c3ccc4ccccc4c3)cc2)CC1`, for which the figures for the Inhibition in the experiment with Plasmodium falciparum [1], in the experiment on Plasmodium falciparum [2] and with HepG2 were 97%, 18% and 16%, respectively.

`Cc1cccc(C(=O)Nc2ccnc(N3CCC(N(C)Cc4ccc(C#N)cc4)CC3)c2)c1.O=C(O)C(F)(F)F`: the Inhibition in the experiment on Plasmodium falciparum [1] is 94%; in the experiment with Plasmodium falciparum [2] it was 6%; with HepG2, 12%.

As to `Clc1ccc(Nc2nc(Nc3ccc(Cl)c(Cl)c3)nc(Sc3nc4ccccc4[nH]3)n2)cc1Cl`, the Inhibition in the experiment on Plasmodium falciparum [1] came out at 99%; in the experiment with Plasmodium falciparum [2], 100%; in the experiment with HepG2 it was 10%.

Turning to `Nc1c(Cl)cc(C(O)CNCCCCCOCCc2ccc3ccccc3n2)cc1Cl.O=C(O)/C=C/C(=O)O` (stereo not given), the Inhibition in the experiment on Plasmodium falciparum [1] came out at 98%; in the experiment with Plasmodium falciparum [2], 97%; in the experiment on HepG2, 9%.

As for `CN(CCN)Cc1cccc(-c2ccc(-c3nc4cc(C(F)(F)F)ccc4[nH]3)s2)c1.O=C(O)C(F)(F)F`, the Inhibition in the experiment with Plasmodium falciparum [1] was found to be 100%; with Plasmodium falciparum [2], 92%; in the experiment with HepG2, 27%.

As to `Br.Nc1ccc(-c2csc(Nc3ccncc3)n2)cc1`, the Inhibition in the experiment on Plasmodium falciparum [1] turned out to be 95%; with Plasmodium falciparum [2], 50%; in the experiment on HepG2, 12%.

As for `NC(=O)c1cccc(C(=O)Nc2cccc(-c3cccc(-c4nc5ccccc5[nH]4)c3)c2)c1`, the Inhibition was 100% with Plasmodium falciparum [1], 78% in the experiment on Plasmodium falciparum [2] and 32% in the experiment on HepG2.

`O=C(/C=C/c1ccc(Cl)c(Cl)c1)NCCCCCN1CCCN(C(=S)Nc2ccc(Cl)c(Cl)c2)CC1`: the Inhibition in the experiment with Plasmodium falciparum [1] was determined as 96%; in the experiment with Plasmodium falciparum [2], 0%; in the experiment with HepG2 it was 16%.

Take `COc1ccc(-c2cc(NCc3ccc(-n4ccnc4)cc3)nc(Nc3ccccc3)n2)cc1`: the Inhibition turned out to be 100% in the experiment on Plasmodium falciparum [1], 79% in the experiment on Plasmodium falciparum [2] and 8% with HepG2.

Consider `Cn1cc(CCNc2ccnc(N3CCC(c4ncc[nH]4)CC3)n2)c2ccccc21`, for which the Inhibition with Plasmodium falciparum [1] was determined as 92%; in the experiment with Plasmodium falciparum [2], 5%; with HepG2, 12%.

As to `CNC(=O)Cc1ccc(C(=O)Nc2cccc(-c3cccc(-c4nc5cccc(C)c5[nH]4)c3)c2)cc1`, the Inhibition with Plasmodium falciparum [1] is given as 96%; in the experiment on Plasmodium falciparum [2] it was 53%; in the experiment on HepG2 it was 15%.

In the case of `Cc1cccc2nc(-c3ccc(-c4cccc(CNCc5cccc(N)c5)c4)s3)[nH]c12.O=C(O)C(F)(F)F`, the Inhibition was 100% in the experiment on Plasmodium falciparum [1], 85% in the experiment with Plasmodium falciparum [2] and 15% in the experiment on HepG2.

For the compound `CCCc1cc(Cc2cnc(N)nc2N)cc(CCC)c1OCCCCC(=O)O`, the Inhibition turned out to be 95% with Plasmodium falciparum [1], 23% in the experiment with Plasmodium falciparum [2] and 18% in the experiment with HepG2.

The values are drawn from ChEMBL document CHEMBL1157539, “Thousands of chemical starting points for antimalarial lead identification” (Nature, 2010).
